PubChem BioAssay
For part of these data: Results with a measured potency or affinity are listed apart. This is one part of the list. The source made the active and inactive calls.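 Rule for the calls, unless noted: active = primary screen hit whose fluorescence ratio, in both repeats, exceeds the weak agonist control mean by 3 SD; inactive = the rest.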

Legend:
[1] = system: TRPC4 beta (transient receptor potential cation channel C4), mouse; assay: TRPC4 cation channel opening, retest – cell-based, Fluo4 calcium, HEK293 TRPC4beta/mu-opioid, duplicates, 10 µM, confirmation (AID 2426;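 active = fluorescence ratio normalized to control raised more than 50% in primary screen plus both repeat runs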); details: Fluo4 calcium fluorescence, at 10 µM; stronger effect = higher value
[2] = system: transient receptor potential cation channel C4 beta (TRPC4), mouse; assay: TRPC4 cation channel opening, second retest – cell-based, second round, Fluo4, HEK293 TRPC4beta/mu-opioid, 1 µM, confirmation (AID 2461;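 active = primary screen active and over 50% activation in each of two duplicate runs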); details: Fluo4 calcium fluorescence, at 1 µM; stronger effect = higher value
[3] = system: TRPC4 (transient receptor potential cation channel C4 beta), mouse; assay: potentiation of DAMGO EC20 TRPC4 response – cell-based, second round, Fluo-4, HEK293 TRPC4beta/mu-opioid, 1 µM, confirmation (AID 2554); details: DAMGO EC20, Fluo-4 calcium flux, at 1 µM; stronger effect = higher value
[4] = system: TRPC4 beta (transient receptor potential cation channel C4), mouse; assay: potentiation of DAMGO EC20 TRPC4 response – cell-based, Fluo-4, HEK293 TRPC4beta/mu-opioid, confirmation (AID 2555;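 active = primary screen hit whose calcium fluorescence ratio, in both repeats, exceeds the weak agonist control mean by 3 SD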); details: DAMGO EC20, Fluo-4 calcium flux, at 10 µM; stronger effect = higher value
[5] = target: Short transient receptor potential channel 4 (Mus musculus) (UniProt Q9QUQ5); assay: blockers of DAMGO-evoked TRPC4 calcium flux – cell-based, Fluo4, HEK293 TRPC4beta/mu-opioid, confirmation (AID 2636;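 active = calcium signal cut by more than 3 SD below the full-agonist control yet still positive, in both repeats and the earlier primary screen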); details: at 10 µM; stronger effect = higher value
[6] = target: Short transient receptor potential channel 4 (Mus musculus) (UniProt Q9QUQ5); assay: blockers of DAMGO-evoked TRPC4 calcium flux – cell-based, second round, Fluo4, HEK293 TRPC4beta/mu-opioid, 1 µM, confirmation (AID 2637;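 active = calcium signal ratio cut to more than 3 SD under the fully stimulated control mean yet still positive, in both repeats and the primary screen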); details: at 1 µM; stronger effect = higher value
[7] = target: Short transient receptor potential channel 4 (Mus musculus) (UniProt Q9QUQ5); assay: calcium entry via TRPC4 opening agents – cell-based, HEK293 TRPC4/mu-opioid, Fluo-4 calcium, dose response (AID 434937;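 active = primary screen activator hit with a dose response curve and TRPC4 channel activation at any tested dose; inactive = no activation, no dose response, or not a primary hit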)
[8] = target: Short transient receptor potential channel 4 (Mus musculus) (UniProt Q9QUQ5); assay: potentiation of DAMGO-evoked TRPC4 calcium signal – cell-based, HEK293 TRPC4/mu-opioid, Fluo-4 calcium, EC20 DAMGO, dose response (AID 434941;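 active = earlier screen potentiator hit that boosts the TRPC4 ion channel at some dose, with a dose response; inactive = no potentiation, no dose response, or not a prior hit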;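 note: calcium entry triggered by an EC20 dose of DAMGO at the co-expressed mu-opioid receptor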)
[9] = target: Short transient receptor potential channel 4 (Mus musculus) (UniProt Q9QUQ5); assay: block of DAMGO-driven TRPC4 calcium entry – cell-based, HEK293 TRPC4/mu-opioid, Fluo-4 calcium, dose response (AID 434942;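 active = primary screen inhibitor hit that blocks the TRPC4 channel at some tested dose, yielding a dose curve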)
[10] = target: Short transient receptor potential channel 6 (Mus musculus) (UniProt Q61143); assay: TRPC6 blockade by TRPC4 inhibitor hits – cell-based, HEK293, membrane potential dye, duplicate, selectivity assay for TRPC4 inhibitor project, confirmation (AID 434948;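 active = active in primary screen and both duplicates, each dropping signal beyond three positive-control SD with fluorescence still positive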); details: HEK293 TRPC6, membrane potential dye fluorescence, at 10 µM; inhibition: stronger effect = higher value, stimulated with maximal-effect acetylcholine unless noted; outcome: stimulated with maximal-effect acetylcholine unless noted
[11] = target: Short transient receptor potential channel 6 (Mus musculus) (UniProt Q61143); assay: TRPC6 opening by TRPC4 activator hits – cell-based, HEK293, membrane potential dye, duplicate, selectivity assay for TRPC4 activator project, confirmation (AID 434950;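 active = membrane potential signal rise above negative control mean plus 3 SD in both duplicates, also active in the earlier TRPC4 screen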); details: HEK293 TRPC6, membrane potential fluorescence, at 10 µM; activation: stronger effect = higher value; outcome: activation
[12] = target: Short transient receptor potential channel 6 (Mus musculus) (UniProt Q61143); assay: positive modulators of mouse TRPC6 channel – HEK293 cells, membrane potential dye, duplicate, selectivity assay for TRPC4 potentiator project, confirmation (AID 434952;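 active = compound raising the membrane signal above positive-control mean plus 3 SD in both repeats, and a primary screen hit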); details: HEK293 TRPC6, membrane potential dye fluorescence, at 10 µM; maximal acetylcholine added after compound unless noted
[13] = target: Short transient receptor potential channel 4 (Mus musculus) (UniProt Q9QUQ5); assay: calcium flux activators in TRPC4/5HT1a cells, counter-screen for TRPC4 activator project, cell-based, second counter screen, HEK293 TRPC4/5HT1a, Fluo-4 (AID 434977;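 active = calcium signal rise above buffer-control mean plus 5 SD in both duplicates, and also a hit in the primary screen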); details: Fluo-4 calcium flux, at 10 µM; stronger effect = higher value
[14] = serotonin-gated TRPC4 signal block – cell-based, second counter screen, HEK293 TRPC4/5HT1a, Fluo-4, counter-screen for TRPC4 inhibitor project, confirmation (AID 434978;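 active = primary screen active whose calcium signal fell more than 3 SD beyond the full-serotonin control mean in both duplicate plates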;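 note: serotonin given first at submaximal then at maximal dose after compound preincubation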); details: Fluo-4 calcium flux, at 10 µM; inhibition: stronger effect = higher value, serotonin added to trigger calcium flux unless noted; outcome: serotonin added to trigger calcium flux unless noted
[15] = system: TRPC4 (mouse), co-expressed with 5HT1a in HEK293; assay: enhancement of serotonin-evoked TRPC4 response – cell-based, second counter screen, HEK293 TRPC4/5HT1a, Fluo-4, counter-screen for TRPC4 potentiator project, confirmation (AID 434979;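 active = signal rise over 3 SD above mean of control wells given weak agonist, in both repeats and first screen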); details: Fluo-4 calcium flux, at 10 µM; outcome: serotonin added at its EC20 dose unless noted; potentiation: stronger effect = higher value, serotonin added at its EC20 dose unless noted
[16] = nonspecific calcium rise without TRPC4 – cell-based, HEK293 mu-opioid receptor line, counter-screen for TRPC4 activator project, confirmation (AID 449723;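 active = hit in primary screen, with calcium signal over 5 SD above buffer well mean in both duplicates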;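 note: counter screen cells carry the mu-opioid receptor alone and lack TRPC4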); details: HEK293 mu-opioid cells, Fluo-4 calcium fluorescence, at 10 µM; stronger effect = higher value
[17] = nonspecific potentiation of DAMGO calcium response – cell-based, HEK293 mu-opioid receptor line, counter-screen for TRPC4 allosteric potentiator project, confirmation (AID 449724;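 active = calcium signal rise more than 3 SD above the low-dose agonist control mean, in both duplicate plates and the primary screen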); details: HEK293 mu-opioid receptor cells, Fluo-4 calcium flux, at 10 µM; compound added before EC20 DAMGO stimulus unless noted
[18] = target: Inward rectifier potassium channel 2 (Mus musculus) (UniProt P35561); assay: inhibition of Kir2.1 inward rectifier potassium flux – cell-based, FluxOR thallium flux, duplicate, confirmation (AID 2032;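 active = Primary-screen hit whose thallium flux fell at least 3 control SD below untreated wells in both duplicates, with normal baseline fluorescence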); details: Kir2.1-expressing cells, FluxOR thallium flux fluorescence, at 10 µM; stronger effect = lower value
[19] = parental HEK293 cell activity, no Kir2.1 – FluxOR thallium flux, duplicate, single concentration, counter-screen for Kir2.1 inhibitor project, confirmation (AID 2105;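 active = dye signal at least 3 control SD above or below untreated wells in both duplicates, raw fluorescence within 3, either direction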); details: parental HEK293 cells, FluxOR thallium flux fluorescence, at 10 µM; 0% = unstimulated blank wells
[20] = nonspecific flux increase, KCNQ1-free cells – parental CHO cells, counter-screen for KCNQ1 potentiator project (AID 493006;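 active = duplicate-averaged activation above buffer control mean plus 5 SD of those controls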;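 note: fluorescence ratio of max minus min over baseline after K+ and Tl+ depolarization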); details: parental CHO-K1 cells, FluxOR thallium flux, at 10 µM; stronger effect = higher value

Chain of Short transient receptor potential channel 4 (Mus musculus) (Q9QUQ5 whole entry, looked up): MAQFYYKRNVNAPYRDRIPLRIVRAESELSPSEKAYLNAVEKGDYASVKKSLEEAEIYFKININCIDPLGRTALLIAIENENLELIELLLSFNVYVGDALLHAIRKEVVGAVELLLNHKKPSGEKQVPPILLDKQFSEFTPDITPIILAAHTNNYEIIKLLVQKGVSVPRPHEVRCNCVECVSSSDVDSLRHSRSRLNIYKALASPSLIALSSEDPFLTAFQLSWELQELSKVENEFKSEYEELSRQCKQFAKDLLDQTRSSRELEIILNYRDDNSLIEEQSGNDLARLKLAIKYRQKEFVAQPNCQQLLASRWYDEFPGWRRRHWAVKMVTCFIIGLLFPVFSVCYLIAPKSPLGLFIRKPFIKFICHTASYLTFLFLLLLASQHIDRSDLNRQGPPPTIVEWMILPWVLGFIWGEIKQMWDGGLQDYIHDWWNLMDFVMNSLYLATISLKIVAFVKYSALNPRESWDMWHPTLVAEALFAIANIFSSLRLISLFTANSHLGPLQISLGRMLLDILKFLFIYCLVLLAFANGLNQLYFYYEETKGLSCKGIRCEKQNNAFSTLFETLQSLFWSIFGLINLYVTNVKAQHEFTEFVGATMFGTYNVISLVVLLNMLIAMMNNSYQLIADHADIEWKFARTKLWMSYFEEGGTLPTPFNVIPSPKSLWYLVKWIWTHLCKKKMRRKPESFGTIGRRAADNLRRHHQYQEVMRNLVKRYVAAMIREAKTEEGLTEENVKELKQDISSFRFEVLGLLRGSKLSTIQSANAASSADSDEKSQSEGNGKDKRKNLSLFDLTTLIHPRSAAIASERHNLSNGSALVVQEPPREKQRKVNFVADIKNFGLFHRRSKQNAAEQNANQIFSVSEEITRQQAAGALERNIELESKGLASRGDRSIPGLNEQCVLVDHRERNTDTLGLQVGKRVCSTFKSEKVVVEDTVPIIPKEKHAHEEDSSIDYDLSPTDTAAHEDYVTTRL
Chain of Inward rectifier potassium channel 2 (Mus musculus) (P35561 whole entry, looked up): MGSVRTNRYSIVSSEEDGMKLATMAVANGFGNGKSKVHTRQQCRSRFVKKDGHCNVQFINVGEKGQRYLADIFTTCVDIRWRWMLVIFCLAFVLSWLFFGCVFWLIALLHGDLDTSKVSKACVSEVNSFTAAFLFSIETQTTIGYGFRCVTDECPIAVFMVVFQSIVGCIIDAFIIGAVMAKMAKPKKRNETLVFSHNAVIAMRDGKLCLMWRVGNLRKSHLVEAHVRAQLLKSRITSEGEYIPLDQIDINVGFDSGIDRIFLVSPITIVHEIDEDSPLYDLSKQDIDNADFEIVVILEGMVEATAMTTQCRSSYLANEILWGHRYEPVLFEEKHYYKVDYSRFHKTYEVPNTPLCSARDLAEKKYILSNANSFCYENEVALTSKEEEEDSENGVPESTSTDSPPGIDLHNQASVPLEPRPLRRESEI
Chain of Short transient receptor potential channel 6 (Mus musculus) (Q61143 whole entry, looked up): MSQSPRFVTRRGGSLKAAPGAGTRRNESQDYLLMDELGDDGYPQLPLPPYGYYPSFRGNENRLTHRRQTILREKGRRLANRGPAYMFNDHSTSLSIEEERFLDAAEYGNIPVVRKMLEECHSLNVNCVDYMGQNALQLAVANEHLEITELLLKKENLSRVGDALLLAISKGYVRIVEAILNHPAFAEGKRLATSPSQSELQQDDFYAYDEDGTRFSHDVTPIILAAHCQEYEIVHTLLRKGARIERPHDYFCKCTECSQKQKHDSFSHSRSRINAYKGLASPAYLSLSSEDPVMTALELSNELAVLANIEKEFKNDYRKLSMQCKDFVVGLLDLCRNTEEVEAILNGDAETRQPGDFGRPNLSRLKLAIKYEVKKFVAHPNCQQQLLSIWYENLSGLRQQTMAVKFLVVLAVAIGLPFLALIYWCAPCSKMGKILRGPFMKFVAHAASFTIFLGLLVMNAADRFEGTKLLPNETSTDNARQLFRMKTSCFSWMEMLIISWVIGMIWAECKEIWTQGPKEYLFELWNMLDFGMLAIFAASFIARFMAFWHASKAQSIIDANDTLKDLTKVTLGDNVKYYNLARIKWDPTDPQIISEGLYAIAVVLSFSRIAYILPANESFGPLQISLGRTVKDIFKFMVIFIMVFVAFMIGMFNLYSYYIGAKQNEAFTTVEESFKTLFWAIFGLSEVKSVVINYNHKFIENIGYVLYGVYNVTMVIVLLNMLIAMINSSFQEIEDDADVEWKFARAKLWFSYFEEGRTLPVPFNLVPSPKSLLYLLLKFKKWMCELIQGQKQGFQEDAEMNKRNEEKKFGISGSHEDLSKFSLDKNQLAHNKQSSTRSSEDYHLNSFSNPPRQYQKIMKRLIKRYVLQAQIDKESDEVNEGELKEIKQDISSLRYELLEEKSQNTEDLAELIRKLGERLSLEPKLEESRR

CCCCN1C(=O)NC(=O)C2(Cc3c(nc4c(C)cccn4c3=O)N3CCc4ccccc4C32)C1=O (stereo not drawn)
active: potentiation [4] 23% | potentiation [15] 37.1% [stronger effect = higher value]
inactive: outcome [1] | outcome [2] | outcome [3] | outcome [5] | outcome [6] | outcome [7] | outcome [8] | outcome [9] | outcome [10] inactive [setting not given] | outcome [11] | outcome [12] inactive [setting not given] | outcome [13] | outcome [14] inactive [setting not given] | outcome [16] | outcome [17] inactive [setting not given]

COc1ccc(Br)cc1CNCCc1cccc(Cl)c1
inactive: outcome [19]
active: Tl flux remaining, % of negative control (stronger effect = lower value) [18] 15.5%

C=CCOC(=O)C1=C(C)OC(N)=C(C#N)[C@@]12C(=O)N(CC(N)=O)c1ccccc12
inactive: outcome [1] | outcome [2] | outcome [3] | outcome [5] | outcome [6] | outcome [7] | outcome [8] | outcome [9] | outcome [10] | outcome [11] | outcome [12] | outcome [13] | outcome [14] | outcome [16] | outcome [17]
active: potentiation [4] 26% | potentiation [15] 7.13%

Cc1ccc(-c2cc(-c3ccccc3)cc(-c3ccccc3)[n+]2-c2ccccc2)cc1
inactive: outcome [1] | outcome [2] | outcome [3] | outcome [5] | outcome [6] | outcome [7] | outcome [8] | outcome [9] | outcome [10] | outcome [11] | outcome [12] | outcome [13] | outcome [14] | outcome [16] | outcome [17]
active: potentiation [4] 18% | potentiation [15] 9.63%

c1ccc(C2NCc3ccccc3-n3cccc32)cc1 (stereo not drawn)
active: Tl flux remaining, % of negative control (stronger effect = lower value) [18] 52%
inactive: outcome [19]

Cc1ccc(-c2nc(N(C)C3CCN(C)CC3)c3ccccc3n2)cc1
active: potentiation [3] 14% | potentiation [4] 24% | potentiation [15] 34.7%
inactive: outcome [1] | outcome [2] | outcome [5] | outcome [6] | outcome [7] | outcome [8] | outcome [9] | outcome [10] | outcome [11] | outcome [12] | outcome [13] | outcome [14] | outcome [16] | outcome [17]

CN1CCN(Cc2cc(=O)n3ccsc3n2)CC1
inactive: outcome [1] | outcome [2] | outcome [3] | outcome [4] | outcome [5] | outcome [6] | outcome [7] | outcome [8] | outcome [9] | outcome [10] | outcome [11] | outcome [12] | outcome [13] | outcome [14] | outcome [16] | outcome [17]
active: potentiation [15] 20%

CN(C)CCn1cnc2ccccc21
inactive: outcome [1] | outcome [2] | outcome [3] | outcome [4] | outcome [5] | outcome [6] | outcome [7] | outcome [8] | outcome [9] | outcome [10] | outcome [11] | outcome [12] | outcome [13] | outcome [14] | outcome [16] | outcome [17]
active: potentiation [15] 19.9%

COc1cc(-n2c(=S)[nH]c3ccc(C)cc3c2=O)c(Cl)cc1Cl
active: activation [20] 182%
inactive: outcome [18] | outcome [19]

Cc1cc(OC(C)C(=O)NCc2ccncc2)c2c3c(c(=O)oc2c1)CCCC3 (stereo not drawn)
inactive: outcome [1] | outcome [2] | outcome [3] | outcome [4] | outcome [5] | outcome [6] | outcome [7] | outcome [8] | outcome [9] | outcome [10] | outcome [11] | outcome [12] | outcome [13] | outcome [14] | outcome [15] | outcome [16] | outcome [17]

Cc1ccccc1CN1CCNCC1
inactive: outcome [1] | outcome [2] | outcome [3] | outcome [4] | outcome [5] | outcome [6] | outcome [7] | outcome [8] | outcome [9] | outcome [10] inactive [setting not given] | outcome [11] | outcome [12] inactive [setting not given] | outcome [13] | outcome [14] inactive [setting not given] | outcome [15] inactive [setting not given] | outcome [16] | outcome [17] inactive [setting not given]

Nc1c([N+](=O)[O-])cc(F)c(N2CCNCC2)c1Br
inactive: outcome [1] | outcome [2] | outcome [3] | outcome [4] | outcome [5] | outcome [6] | outcome [7] | outcome [8] | outcome [9] | outcome [10] | outcome [11] | outcome [12] | outcome [13] | outcome [14] | outcome [16] | outcome [17]
active: potentiation [15] 22.5%

CC(C)CNc1c2c(nc3ccccc13)CCC2
inactive: outcome [1] | outcome [2] | outcome [3] | outcome [4] | outcome [5] | outcome [6] | outcome [7] | outcome [8] | outcome [9] | outcome [10] | outcome [11] | outcome [12] | outcome [13] | outcome [14] | outcome [15] | outcome [16] | outcome [17]

CCC1=Nc2cc(C(=O)N3CCC4(CC3)OCCO4)ccc2Sc2ccc(Br)cc21
inactive: outcome [1] | outcome [2] | outcome [3] | outcome [4] | outcome [5] | outcome [6] | outcome [7] | outcome [8] | outcome [9] | outcome [10] inactive [setting not given] | outcome [11] | outcome [12] inactive [setting not given] | outcome [13] | outcome [14] inactive [setting not given] | outcome [15] inactive [setting not given] | outcome [16] | outcome [17] inactive [setting not given]

Cc1cccc(N=Cc2c(O)n(-c3ccccc3C)c(=O)[nH]c2=O)c1
active: potentiation [4] 28% | potentiation [15] 32.1% [stronger effect = higher value]
inactive: outcome [1] | outcome [2] | outcome [3] | outcome [5] | outcome [6] | outcome [7] | outcome [8] | outcome [9] | outcome [10] inactive [setting not given] | outcome [11] | outcome [12] inactive [setting not given] | outcome [13] | outcome [14] inactive [setting not given] | outcome [16] | outcome [17] inactive [setting not given]

COC(=O)C(Cc1ccc(N(CCCl)CCCl)cc1)N=Cc1ccccc1O (stereo not drawn)
inactive: outcome [1] | outcome [2] | outcome [3] | outcome [4] | outcome [5] | outcome [6] | outcome [7] | outcome [8] | outcome [9] | outcome [10] | outcome [11] | outcome [12] | outcome [13] | outcome [14] | outcome [15] | outcome [16] | outcome [17]
